Shown are actives, neighbours in structure and some others; about 0.58% of the full set was active somewhere.
C1s inh = blocks human complement C1s protease activity. mean inhibition % of two 10-compound mixtures (hits give high values), % at 5 µM (by protocol). P09871. purified C1s, fluorogenic AMC substrate, pooled mixtures. 0.16% of 62,000 active;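 active means inhibition above 20% in each of the two 10-compound mixture wells holding the compound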
CatB block = inhibitors of human cathepsin B; P07858; purified cathepsin B, fluorogenic substrate, fluorescence; inhibition, %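 (tested at 10 µM)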; 0.1% of 63,000 active; in the data active means inhibition above about 21%
Cathepsin G inh = inhibitors of human cathepsin G; 0.2% of 62,000 active; inhibition, % at 5 µM (by protocol); purified enzyme, AMC-tetrapeptide fluorescence, pooled mixtures; AID 581;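 active means inhibition above 20% in each of the two mixture wells holding the compound; inactive means inhibition of 20% or less in either well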
CatL block = inhibitors of human cathepsin L. P07711. purified cathepsin L, fluorogenic substrate, fluorescence. inhibition, %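 (tested at 10 µM)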. 0.17% of 58,000 active. AID 460; in the data active means inhibition above about 45%
Target sequence (P07711 114-288 limits assumed): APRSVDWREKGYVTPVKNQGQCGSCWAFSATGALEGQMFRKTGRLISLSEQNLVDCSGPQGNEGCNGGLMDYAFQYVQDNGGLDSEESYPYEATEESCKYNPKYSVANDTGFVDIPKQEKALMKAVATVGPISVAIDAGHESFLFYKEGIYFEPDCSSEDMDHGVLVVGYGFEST
Target sequence (P07711 292-333 limits assumed): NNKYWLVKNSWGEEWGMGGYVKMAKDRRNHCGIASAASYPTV
CatS inh = inhibitors of human cathepsin S. recombinant cathepsin S, AMC dipeptide fluorescence, pooled mixtures. inhibition, %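 (tested at 5 µM per compound within 10-compound mixtures)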. 0.06% of 62,000 active; in the data active means inhibition above about 32%, passing the limit was not always enough
CatB mixtures = inhibitors of human cathepsin B in compound mixtures | P07858 | Purified cathepsin B, AMC dipeptide fluorescence | inhibition, %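 (ten-compound pools at 5 µM per compound and 50 µM total)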 | 0.06% of 62,000 active; in the data active means inhibition above about 22%, passing the limit was not always enough
Large screens that a line does not name were inactive.

COc1ccc(C(=O)N2CCSC2=S)cc1OC	none
CCOC(=O)c1c(-c2ccc(C)o2)csc1NC(=O)CN1CCN(CC)CC1	C1s inh 59
Cc1cc(NS(=O)(=O)c2ccc(NC(=O)COc3ccccc3C(C)C)cc2)no1	C1s inh 25
CC(=O)N(Cc1ccc2c(c1)OCO2)C1CC(=O)N(CCc2ccccc2)C1=O (centres undefined)	none
COc1ccc(CNC(=O)C2CCN(S(=O)(=O)c3cc(OC)ccc3OC)CC2)cc1	none
COCCCn1c(Cc2ccccc2)nnc1SCC(=O)N1CCCCC1	none
Nc1nc(-c2ccc(Br)s2)c(Br)s1	none
CCC(NS(=O)(=O)c1ccc(C)cc1)C(=O)Nc1ccc(NC(C)=O)cc1 (centres undefined)	none
Nc1nncn1C(=O)c1cccs1	Cathepsin G inh 22
COc1cc(C)nc(NS(=O)(=O)c2ccccc2)n1	C1s inh 22
O=C(c1noc2c1CCc1ccccc1-2)N1CCCc2ccccc21	Cathepsin G inh 39
COC(=O)NC1CSCC1OC(=O)c1ccc(Br)cc1 (centres undefined)	none
CCOC(=O)CNS(=O)(=O)c1cc(-c2n[nH]c(=O)c3ccccc23)ccc1C	CatB block 23 (no result: C1s inh, Cathepsin G inh, CatS inh, CatB mixtures)
O=c1c2c3c(sc2n2cnnc2n1-c1ccccc1)N(Cc1ccccc1)CCC3	none
COc1ccc(-c2cc3nc4n(c(=O)c3s2)CCOC4)cc1	none (no result: C1s inh, Cathepsin G inh, CatS inh, CatB mixtures)
COc1ccc(OC)c(-c2cc(C(=O)Nc3c(C)nn(Cc4ccccc4)c3C)no2)c1	Cathepsin G inh 50
CCOC(=O)c1c(-c2ccc(C)o2)csc1NC(=O)CSc1nncs1	none
COc1ccc(C)cc1-n1nnnc1SCc1cc(=O)n2cc(C)ccc2n1	none
COc1ccc(C(=O)n2cnc(N)n2)cc1	Cathepsin G inh 70
Cc1nc(CNS(=O)(=O)c2cc(C)c(C)cc2C)cs1	C1s inh 57
O=C(c1noc2c1CCc1ccccc1-2)N1CCc2ccccc2C1	Cathepsin G inh 30
O=C1c2ccccc2C(Nc2ccc(Cl)cn2)N1c1cccnc1 (centres undefined)	none (no result: CatL block)
CCC(C)C(NCc1cccc(C)c1)C(=O)O (centres undefined)	none
COc1ccc(C2C(C(=O)c3cccs3)=C(O)C(=O)N2c2nncs2)cc1 (centres undefined)	Cathepsin G inh 22
COc1ccc(-c2cc(C(=O)Nc3c(C)nn(Cc4ccccc4Cl)c3C)no2)cc1	Cathepsin G inh 52
Nc1nc(C(=O)N2CCOCC2)nn1C(=O)c1ccc(Cl)cc1	C1s inh 32, Cathepsin G inh 40 (no result: CatL block)
Nc1nc(N2CCN(C/C=C/c3ccccc3)CC2)nc2ccccc12	none
COc1ccc(C2C(C(=O)c3cccs3)=C(O)C(=O)N2c2nnc(C)s2)cc1OC (centres undefined)	none
CCC(C)[C@@H](NC(=O)OC(C)(C)C)c1nnc(S(=O)(=O)Cc2cccc(C)c2)o1 (some centres undefined)	CatB block 34, CatL block 76, CatB mixtures 23
COc1cc(C2/C(=C(/O)c3ccc(F)cc3)C(=O)C(=O)N2CCCC(=O)O)ccc1O (centres undefined)	none
COc1cc(OC)cc(C(=O)Nc2ncc3c(n2)CC(C)CC3=O)c1 (centres undefined)	C1s inh 22
COc1ccc2c(c1)CCc1c(C(=O)NCCc3ccc(OC)c(OC)c3)noc1-2	none

High-throughput results deposited in PubChem by PCMD.
